Only some compounds are listed: those with a hit (about 2.6% of all), similar ones and a draw of the others.
PABP polyA inh = PABP-poly(A) binding inhibition; P11940; inhibition, % at 35 µM; actives 1% (n = 290,000); PABP-poly(A) RNA binding, fluorescence polarization; AID 2014;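 note: calls also rest on retests at 20 µM and on dose response follow-up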
CRFR2-BP antag = CRF-BP/CRF-R2 complex antagonism | HEK293 CRF-R2/CRF-BP, CRF-induced calcium fluorescence | inhibition, % at 11.8 µM | actives 0.59% (n = 350,000) | AID 588475;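 active = inhibition of the ligand-induced calcium signal above about 50% at the single tested concentration, limit read from the data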
PHOSPHO1 block = inhibitors of human PHOSPHO1 phosphatase | Q8TCT1 | recombinant PHOSPHO1, absorbance phosphatase assay | inhibition, % at 13.3 µM | actives 1.1% (n = 290,000) | AID 1565; in the data active = inhibition above about 60%
Target sequence (Q8TCT1 whole entry, looked up): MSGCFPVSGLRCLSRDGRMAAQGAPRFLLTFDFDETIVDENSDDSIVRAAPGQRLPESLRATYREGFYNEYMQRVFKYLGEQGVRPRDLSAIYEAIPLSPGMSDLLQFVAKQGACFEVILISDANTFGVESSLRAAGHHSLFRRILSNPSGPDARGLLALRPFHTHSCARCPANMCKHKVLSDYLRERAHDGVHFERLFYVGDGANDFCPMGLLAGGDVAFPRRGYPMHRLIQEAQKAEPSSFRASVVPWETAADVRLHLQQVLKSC
MLLE-PAM2 inh = blocks PAM2 peptide binding to the PABP1 MLLE domain. GST-MLLE / FITC-PAM2 fluorescence polarization. inhibition, % at 20 µM. actives 0.36% (n = 360,000). AID 588489; in the data active = inhibition above about 35%, passing the limit was not always enough
eIF4H inh = inhibitors of RNA binding by human eIF4H; Q15056; eIF4H fluorescence polarization binding assay; inhibition, % at 35 µM; actives 0.94% (n = 290,000); AID 2012;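 note: calls also rest on retests at 20 µM and on dose response follow-up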
A number is an active result; 0 = inactive; ? = inconclusive; - = no result given. Unless noted, the rule behind the calls is not given here.

SMILES | PABP polyA inh | CRFR2-BP antag | PHOSPHO1 block | MLLE-PAM2 inh | eIF4H inh
Cc1cc(-c2csc(N)n2)c(C)n1C | 107 | 0 | 86 | 0 | 118
COCCCN1CN(Cc2ccccc2)CNC1=S | 0 | 0 | 0 | 0 | 0.6
CCOC(=O)Cc1cc(=O)n(-c2nc3ccccc3s2)[nH]1 | 68 | 0 | 0 | 0 | 70
O=[N+]([O-])c1ccc(O)c(Nc2ncnc3ccc(Br)cc23)c1 | 0 | 66 | 0 | 0 | 0
O=CNc1ccc2c3c(cccc13)-c1ccccc1-2 | - | 0 | - | 47.5 | -
O=C1SC(c2ccccc2)=N/C1=C/c1ccco1 | 18 | 0 | 73 | 0 | 50
C(=C\c1ccccc1)/CN1CCN(C(c2nnnn2Cc2ccccc2)C2CC2)CC1 (centres undefined) | - | - | - | 0 | -
CCCc1cc(=O)n2[nH]cnc2n1 | 0 | 0 | 60.8 | 0 | 0
Cc1ccc(OCc2nnc(SCCN3CCOCC3)n2C)cc1 | 0 | 0 | 74 | 0 | 0
c1csc(C2Nc3cccc4cccc(c34)N2)c1 | ? | 0 | 0 | 41 | ?
Brc1ccc(C2Nc3cccc4cccc(c34)N2)o1 | 104 | 0 | 0 | 0 | 99
CCOc1cc(/C=C2\C(=O)N(c3nc(-c4ccc(Br)cc4)cs3)N=C2c2ccccc2)ccc1O | 0 | 0 | 0 | 0 | 84
CCCN1CCC(C)(C(=O)Nc2cccc(OC(C)C)c2)C1 (centres undefined) | - | - | - | 0 | -
N#Cc1cccn1-c1nccc(-c2cccs2)n1 | 0 | 0 | 0 | 0 | 0
COc1ccccc1Nc1ncccc1C(=O)NCc1ccccc1 | 0 | 0 | 0 | 0 | 0
Nc1cc(-c2ccc(Br)cc2)nn1Cc1ccccc1 | 0 | 0 | 0 | 0 | 0
C=CCc1c(C)nc(SC)nc1Nc1ccc(C(=O)O)cc1 | 0 | 0 | 0 | 0 | 0
CCCCn1c(-c2ccc(C(C)(C)C)cc2)nc2cc3[nH]c(=O)c(C(C)C)nc3cc21 | 35 | 0 | 0 | 0 | 0
O=C(Cc1c(O)c2ccccc2[nH]c1=O)OC1CCCCC1 | 0 | 67 | 0 | 0 | 0
Cc1cccc(-c2cnc(C(O)c3ccc(F)c(C)c3)[nH]2)c1 (centres undefined) | - | - | - | 0 | -
CC1(C)CC(Cc2ccc(Cl)nc2)N(C(=O)OC(C)(C)C)C1 (centres undefined) | - | 0 | - | 0 | -
CCOc1ccccc1NC(=O)CNC(=O)Cc1ccccc1 | 0 | 52.4 | 0 | 0 | 0
CCCCC(=O)N1CCN(c2ccc(OC)cc2[N+](=O)[O-])CC1 | 0 | 0 | 0 | 0 | 0
Cc1ccc(NC(=O)CSc2nccn2Cc2ccccc2)cc1C | 0 | 0 | 86 | 0 | 0
Cc1cccc(NC(=O)CSc2ncnc3nc[nH]c23)c1C | 0 | 0 | 99.1 | 0 | 0
SMILES | PABP polyA inh | CRFR2-BP antag | PHOSPHO1 block | MLLE-PAM2 inh | eIF4H inh
COc1ccc(C(=O)NC(=S)Nc2ccc(NC(=O)c3ccco3)cc2)cc1[N+](=O)[O-] | 0 | 0 | 0 | 0 | 0
CSc1ncccc1C(=O)OCC(=O)c1ccccc1 | 0 | 0 | 0 | 0 | 0
CCn1c(C)cc(/C=C2/NC(=O)N(Cc3ccccc3F)C2=O)c1C | 0 | 0 | 0 | 0 | 0
C=CCSc1nnc2c(n1)OC(c1cccnc1)N(C(C)=O)c1ccccc1-2 (centres undefined) | 0 | 0 | 0 | 0 | 0
CCC(C)[C@H](NC(=O)[C@@H]1CSC2c3ccccc3C(=O)N21)C(=O)N1CCCCC1 (some centres undefined) | 0 | 0 | 65 | 0 | 0
C/C(=N\NC(N)=O)c1ccccc1Cl | 60 | 0 | 0 | 0 | 106
CC(=NOC(=O)c1ccc(I)cc1)c1nccs1 | - | - | - | 0 | -
COc1ccccc1S(=O)(=O)Cc1ccc(C(=O)NCc2ccco2)o1 | 0 | 0 | 0 | 0 | 0
O=[N+]([O-])c1ccc(Sc2n[nH]c(-c3ccccc3)n2)nc1 | 0 | 0 | 84 | 0 | 0
COc1ccc2cc(CN(C)C(=O)CN3C(=O)NC4(CCCC4)C3=O)ccc2c1 | - | 0 | - | 0 | -
N#Cc1c(SCC(=O)Nc2nc3ccc(Br)cc3s2)sc2c(O)cc(=O)[nH]c12 | 48 | 0 | 0 | 0 | 73
COc1c(C)cc(C(O)c2ncc(-c3ccccc3)[nH]2)cc1C (centres undefined) | - | - | - | 0 | -
CN1CCN(C2=C(Cl)C(=O)N(Cc3ccccc3)C2=O)CC1 | 89.5 | 0 | 0 | 0 | 89.0
Nc1ccn(Cc2ccccc2)n1 | 0 | 0 | 0 | 0 | 0
Cc1ccc(S(=O)(=O)NCC(=O)OCCOc2cccc(Cl)c2)cc1 | - | 0 | - | 0 | -
COc1ccc(C2=Nc3ccccc3C2(O)CCN2C(=O)c3ccccc3C2=O)cc1 (centres undefined) | - | 67.2 | - | 0 | -
COC(=O)C(N)Cc1ccc(O)c(O)c1 (centres undefined) | 0 | 0 | 0 | 0 | 0
CCSC(=O)N1c2ccc(OC)cc2C=CC1C#N (centres undefined) | - | 0 | - | 0 | -
O=C(COC(=O)/C=C/c1ccco1)NCc1ccccc1Cl | 0 | 0 | 0 | 0 | 0
CC(C)NS(=O)(=O)c1ccc(NC(=S)NC(=O)c2cccc([N+](=O)[O-])c2)cc1 | 0 | 0 | 0 | 48.3 | 0
CCn1c(=O)n(Cc2ccco2)c(=N)c2c3c(sc21)COC(C)(C)C3 | 0 | 0 | 63 | 0 | 0
Cc1ccc(C(=O)N/N=C(/CC(=O)c2cccs2)C(F)(F)F)cc1 | 0 | 80 | 0 | 0 | 0
CC(C)[C@H](NC(=O)c1ccccc1Cl)C(=O)Nc1nc(-c2ccccn2)cs1 | 0 | 0 | 0 | 0 | 0
Cc1ccc(Nc2cc(=O)n(C)c(=O)[nH]2)cc1C | - | 0 | - | 0 | -
COc1cc(C(=S)N2CCN(c3ccccc3Cl)CC2)cc(O)c1O | 0 | 0 | 0 | 42 | 0
SMILES | PABP polyA inh | CRFR2-BP antag | PHOSPHO1 block | MLLE-PAM2 inh | eIF4H inh
COc1ccc(Cl)cc1NC(=O)CCc1nnc2ccc(N3CCC4(CC3)OCCO4)nn12 | 0 | 0 | 0 | 0 | 0
C#CCOCCOCCOCCNc1nc(OC)nc(N2CCN(C(=O)[C@H](CCCCN)n3cc(C(N)CO)nn3)CC2)n1 (some centres undefined) | 52 | - | 0 | - | 60
O=C(c1cc2ccccc2o1)N1CCN(Cc2nc3ccccc3s2)CC1 | - | 0 | - | 0 | -
CCCCn1c(-c2cccnc2)nc2cc3[nH]c(=O)c(C(C)C)nc3cc21 | 36 | 0 | 0 | 0 | 0
Cc1oc(-c2ccc(F)cc2)cc1-c1nn2c(-c3ccoc3C)nnc2s1 | 63.2 | 0 | 97.8 | 0 | 79.5
O=C(CSc1ncnc2ccccc12)Nc1ccc2c(c1)OCO2 | 0 | 0 | 0 | 0 | 0
CN(C)CCN1C(=O)c2cccc3cc([N+](=O)[O-])cc(c23)C1=O | - | 0 | - | 81 | -
CC1(OC(=O)C2CCCC2)C(=O)C=C2C=C(c3ccsc3)N(Cc3ccco3)C=C2C1=O (centres undefined) | 69 | 0 | 0 | 0 | 94
CCc1cccc(NC(=O)COC(=O)c2c(C)nn(-c3ccccc3)c2C)c1 | - | 0 | - | 0 | -
